In the OligoGym collection:

What follows are sequences tested against INF2 (assay: pooled miR-30 sensor sort-seq; sequence = guide strand). Settings: shRNA.
Note: reference of the scale not given here.

| Sequence | sensor-assay potency score (higher = more potent) |
| --- | --- |
| TAGAGTTGTGCTCACGTGCCAC | -0.638 |
| TTCAGCAATGTGCTGATCTTGA | -0.209 |
| TTCATGACAATGCTGAAGCGGT | -0.245 |
| TTCAATCTCGTGCTTCTCGGGA | -0.3 |
| TTTCAATCTCGTGCTTCTCGGG | -0.468 |
| TAGCTCAAACACCTGCTTCTTC | -0.118 |
| TTTTGATTAAACCTTGCTGGGC | -0.764 |

What follows are sequences tested against INO80B in the same assay as above. Settings: shRNA.

| Sequence | sensor-assay potency score (higher = more potent) |
| --- | --- |
| TAACCCTCCTGATAGGTCCCGA | -0.336 |
| ATTATCCACAACCATAAGGGGA | -1.17 |
| TTTGAGTTTGAGCTGAGGCTTG | -0.36 |
| TTGAGTTTGAGCTGAGGCTTGG | -0.366 |
| TTGTGTTTCTTCTTGTGCTTCT | 0.567 |
| TTCTTGTGCACTCCATGGCCAT | -1.62 |
| TTACTGTCTTCATCCAGCCAGG | -0.737 |
| ATTACTGTCTTCATCCAGCCAG | -0.0733 |
| TCTGGGATCACAGTGAAGGTAG | 0.138 |
| TTATCCACAACCATAAGGGGAG | -0.805 |
| TTTTCTTGTGCACTCCATGGCC | -0.4 |
| TTCCTGATGGTGTTTCTTCTTG | -0.564 |
